For 53 compounds, INHIBITION results are on record in ChEMBL document CHEMBL4513216, “Probing the Open Global Health Chemical Diversity Library for Multistage-Active Starting Points for Next-Generation Antimalarials” (ACS Infect Dis, 2020).

In all, about 69,000 compounds went through this assay and about 8,600 (12%) showed an effect of 50% or more. Only a selection was taken, and strong results are over-represented in it overall.

The experiment relates to Plasmodium berghei. In words: Screen against P. berghei liver stage (PbLuc), transformed with Luciferase, at 10uM. The settings on record: tested at 10 uM. The class given is functional, HepG2.
As to `COc1ccc(C)cc1CN1CCN(Cc2nccn2C)C(C)C1` (stereo not drawn), the INHIBITION worked out at -78.3%.
As for `Cc1nc(C)n(CCCNc2ncnc3onc(C)c23)n1`, the figure is 19.2%.
As for `O=C(c1nc(Cc2c[nH]c3ccccc23)no1)N1CCOCC1`, the figure is 29.9%; as for `NCCN1CCC(c2nnc(Cn3ccnc3)n2C2CC2)CC1`, 62.3%; as for `CN1CCN(C(=O)c2ccc(=O)n(C)c2)c2ccccc21`, 50.4%.
As for `Cc1ccccc1-c1noc(CN2CCc3cncnc3C2)n1`, the figure is 8.195%; as for `Cc1ccc(CN2CCC(O)(Cn3nc(-c4cccs4)oc3=O)CC2)o1`, 14.6%.
`c1cc(CO[C@@H]2CC[C@H]3[C@H]2OCCN3CC2CCOCC2)ccn1`: the INHIBITION is 68.8%.
As for `COCc1ccc(C(=O)N2CCOCC2c2ccc(C)o2)cc1` (stereo not drawn), the figure is 1.2%.
In the case of `Cc1nc(N2CCC3(CCCN(C(C)C)C3=O)C2)c2sccc2n1` (stereo not drawn) it was 81.6%; in that of `CCn1cc(CN(C)S(=O)(=O)c2ccc(C(C)C)cc2)cn1`, 26.7%.
As for `Cn1ccc(C(=O)NCc2cccc(CN3CCCC3)c2)cc1=O`, the figure is 48.8%; as for `O=S(=O)(NCc1ccnc(-n2ccnc2)c1)c1cncc(F)c1`, 2.93%.
For the compound `NCCO[C@H]1C[C@@H](O)C12CCN(C(=O)CCOc1ccccc1)CC2`, the INHIBITION was 5.67%.
In the case of `c1ccc(CN2C[C@@H]3COC[C@]3(COCc3ccncc3)C2)nc1`, the INHIBITION was found to be 48.6%.
As for `Cc1cccn2c(=O)cc(OC(=O)c3ccccc3)nc12`, the figure is -19.7%; as for `CNc1nc(CNC(=O)Nc2cc(Cl)ccc2F)cs1`, -41.85%; as for `O=C(Cc1ccccc1Cl)N1CCN(CC(O)COCCO)CC1` (stereo not drawn), 57.85%.
For `CN1C(=O)C2(CCN(Cc3nccn3C)CC2)c2ccccc21`, the INHIBITION was determined as -19.6%.
`CCCc1n[nH]c(C2CN(C(=O)c3n[nH]c4ccccc34)CCO2)n1` (stereo not drawn): the INHIBITION is reported as 21%.
In the case of `O=c1c2c[nH]c(N3CCOCC3)nc-2cn1Cc1cccc(F)c1` it was 33.4%.
With `CN(C)CCN1CC(C(=O)NCc2cn3cccnc3n2)CC1=O` (stereo not drawn), the INHIBITION is 23.9%.
As for `CCOC(=O)N1CCN(c2nc(N)c3ccccc3n2)CC1`, the figure is -90.8%; as for `CNC(=O)[C@H]1C[C@@H]2CCN(c3nnc(C)s3)C[C@@H]2O1`, 21.8%.
As for `CCOC(=O)[C@@H]1CN2CCNC[C@@H]2[C@H]1c1ccccc1`, the figure is 46.4%; as for `COc1c(CNC2CCOc3c(Cl)cccc32)c(C)nn1C` (stereo not drawn), 77.8%.
In the case of `CCO[C@H]1CO[C@@]2(CCCN(Cc3nc(C)cs3)C2)C1`, the INHIBITION was 11.8%.
In the case of `CCc1cc(N2CCC(Nc3ccc4nnc(C)n4n3)CC2)ncn1` it was 46.4%.
In the case of `COc1cc(NC(=O)NCc2nccn2C)ccc1Br` it was 50.8%; in that of `COCc1nc(C(=O)N2CCCC2c2ccc(OC)cc2)cs1` (stereo not drawn), 46.2%.
In the case of `CC1(C)CN(C(CNC2=NCCN2)c2ccc(Cl)cc2)CCO1` (stereo not drawn) it was 1.84%; in that of `CNC(=O)[C@H]1C[C@@H]2CN(Cc3csc(C)n3)C[C@@H]2N1S(C)(=O)=O`, 28.5%; in that of `Cn1cc(S(=O)(=O)NCc2ccc(F)cc2)cn1`, 24.175%.
Take `CCOCCn1nc(C)cc1C(=O)N1CC[C@@](O)(COC)C(C)(C)C1`: the INHIBITION is given as 16.2%.
In the case of `Cn1cnnc1C1CCCN(C(=O)c2cc(Cl)c(Cl)n2C)C1` (stereo not drawn) it was -10.1%; in that of `N#Cc1ccc(OC2CCN(C(=O)Cc3cccs3)CC2)nc1`, 65.7%; in that of `COCCCc1nc(-c2ccc(S(=O)(=O)N3CCCC3)cc2)cs1`, 61%.
As for `CC(C)NC(=O)N1CCN(CCn2cccn2)c2ncccc2C1`, the figure is 5.89%.
In the case of `N[C@@H]1CC[C@H](C(=O)NCCc2nc(-c3ccccc3)cs2)C1` it was -9.2%; in that of `OC(CN(Cc1ccccc1)Cc1cscn1)c1cccs1` (stereo not drawn), 9.72%.
On to `N#Cc1ccccc1N1CCCN(C(=O)CCc2ccco2)CC1`, for which the INHIBITION was -2.53%.
In the case of `COc1ccccc1OCCCN1C(=O)CCNC1=O` it was -88.2%; in that of `CC(C)c1noc(CN2CCCN(Cc3cccs3)CC2)n1`, 11.6%; in that of `Cn1cnc2c1C(COCC1CC1)CN(Cc1ccc3c(c1)OCO3)C2` (stereo not drawn), 63.5%.
In the case of `CCN(Cc1ccncc1)CC1(O)CCN(C(=O)c2ccccc2C)C1` (stereo not drawn) it was 23.2%; in that of `CN(C)CC(=O)N1CCCC2(CCN(c3ccccc3)C2=O)C1` (stereo not drawn), -4.82%.
As for `CC(=O)Nc1nc(C(=O)N2CCCC2Cn2cccn2)cs1` (stereo not drawn), the figure is 37.3%; as for `CN(C)c1ccc(CCCNC(=O)NCC(O)c2cccs2)cc1` (stereo not drawn), 60.4%.
On to `CC(=O)N[C@@H]1CN(Cc2ccc(F)cc2F)C[C@H]1c1ccc(C)o1`, for which the INHIBITION is listed as -14.1%.
Consider `CC(C)=CCN1C(=O)[C@@H]2CC[C@H]1CN(C(=O)CCc1nnc(Cl)[nH]1)C2`, for which the INHIBITION is reported as -15.3%.
`Cc1ncsc1C(=O)NCc1cccnc1N(C)CCc1ccccn1`: the INHIBITION was 52.5%.
In the case of `Cn1c(=O)c2cc(C(=O)NCc3ccncc3)ccc2n(C)c1=O` it was -4.82%.
In the case of `O=C1CO[C@@H]2CN(Cc3cccs3)C[C@H]2N1Cc1ccncc1` it was 14.2%.
